Experiment [1] concerns Human papillomavirus type 1a protein E7 (residues 44-93). The experiment in a line: small molecules binding HPV E7 44-93 – biochemical, small-molecule microarray, residues 44-93, 635 nm fluorescence, primary screen (AID 1108).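 Further: E7 fragment applied at 1 µg/mL in TBST for 1 h at 4 C; score combines spot fluorescence with its signal to noise ratio.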 Conditions: fluorescence 635 nm, higher = more signal.
Experiment [2] in a line: hepatitis C replication reporter changes, two-sided – Huh7 cells, luciferase reporter, HCV replication inhibitor project, primary screen (AID 1109).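 Further: huh7 hepatoma cells harbouring a luciferase neomycin HCV replicon reporter; luciferase luminescence as measure of HCV replicon replication; test concentration not given here.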 Conditions: Huh7 HCV replicon luciferase reporter, 48 h; higher = more signal. On the technique in general: A reporter such as luciferase makes a cellular process visible.
Experiment [3] deals with Left-right determination factor 2 (Homo sapiens) (UniProt O00292). The experiment in a line: small molecules binding LEFTY2 protein – biochemical, small-molecule microarray, 635 nm fluorescence scan, primary screen (AID 1110). Conditions: higher = more signal.
In experiment [4] the target is Calmodulin-1 (Homo sapiens) (UniProt P0DP23). The experiment in a line: small molecules binding calmodulin-1 with EGTA – biochemical, small-molecule microarray, Cy5-labelled CALM1, profiling panel (AID 1111).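 Further: labelled calmodulin applied in Tris saline Tween buffer holding calcium plus EGTA and DTT.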 Conditions: Cy5-CALM1 binding fluorescence, higher = more signal.
Experiment [5] has the same target. The experiment in a line: small molecules binding Ca-loaded calmodulin-1 – biochemical, small-molecule microarray, Cy5-labelled CALM1, plus calcium, artefact control for SMM control-protein annotation, profiling panel (AID 1112).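 Further: score merges spot fluorescence with signal to noise from triplicate slides.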 The following applies: Cy5-CALM1 binding fluorescence, higher = more signal.
A short description of experiment [6]: probe aWnt5a binding to arrayed compounds – biochemical, biotinylated probe, 635/667 nm fluorescence, primary screen (AID 1113).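 Further: score merges 667 nm fluorescence intensity with signal-to-noise per printed feature.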 The following applies: small-molecule microarray, higher = more signal.
Experiment [7] is described as follows: probe aShh binding to arrayed compounds – biochemical, biotinylated probe, 635/667 nm fluorescence, primary screen (AID 1114).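 Further: probe is biotin-labelled aShh protein from a stem cell growth factor screen; measures binding of labelled protein to compounds printed on the slide; score merges feature fluorescence at 667 nm with signal-to-noise.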 The following applies: small-molecule microarray, higher = more signal.
The nature of experiment [8]: probe aNog binding to arrayed compounds – biochemical, biotinylated probe, 635/667 nm fluorescence, primary screen (AID 1115).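 Further: probe is biotinylated aNog protein used at 0.15 µg/mL for 1 h at 4 C; z-score combines 667 nm fluorescence of each spot with its signal to noise.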 The following applies: small-molecule microarray, higher = more signal.
Experiment [9] addresses Torsin-1A-interacting protein 1 (Homo sapiens) (UniProt Q5JTV8). The experiment in a line: compound microarray binding of lysate hLAP1 – cell lysate, small-molecule microarray, COS7 lysate, 635/667 nm fluorescence, primary screen (AID 1116). Conditions: 635 nm fluorescence, higher = more signal.
In experiment [10] the target is Alpha-bungarotoxin (Bungarus multicinctus) (UniProt P60615). The experiment in a line: compounds binding labelled alpha-BTX control protein – biochemical, small-molecule microarray, Alexa647 label, 635/667 nm fluorescence, artefact control for SMM control protein annotation, profiling panel (AID 1117). The following applies: alpha-BTX-A647 binding fluorescence, higher = more signal.

The next experiment deals with Albumin (Bos taurus) (UniProt P02769). The experiment in a line: compounds binding labelled BSA control protein – biochemical, small-molecule microarray, Alexa647 label, 635/667 nm fluorescence, artefact control for SMM control protein annotation, profiling panel (AID 1118).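 Further: score merges 667 nm emission intensity and signal-to-noise per printed compound spot.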 The following applies: BSA-A647 binding, fluorescence 635 nm, higher = more signal.
Experiment [11] can be described thus: probe aXIP binding to arrayed compounds – biochemical, NeuroSMM set, 635/667 nm fluorescence, primary screen (AID 1119).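 Further: probe is the protein aXip251-270 applied at 1 µg/mL to compound-printed slides; binding of probe to printed compounds measured as 667 nm fluorescence plus signal to noise.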 Conditions: small-molecule microarray, higher = more signal, called active from +8 up or from −8 down.
Experiment [12] can be described thus: probe aNOTCH3 binding on compound microarray – biochemical, small-molecule microarray, 635/667 nm fluorescence, primary screen (AID 1120).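 Further: probe is a biotin-tagged antibody raised against NOTCH3 rather than NOTCH3 protein; score merges spot fluorescence near 667 nm with spot signal to noise.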 Conditions: higher = more signal.
Experiment [13] can be described thus: probe aNOTCH2 binding on compound microarray – biochemical, small-molecule microarray, 635/667 nm fluorescence, primary screen (AID 1121).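 Further: score merges feature fluorescence read at 667 nm with its signal to noise.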 The following applies: higher = more signal.
Experiment [14] addresses Carbonic anhydrase 2 (Homo sapiens) (UniProt P00918). The experiment is described as follows: compounds binding carbonic anhydrase 2 – biochemical, small-molecule microarray, Alexa647-labelled CAII, profiling panel (AID 1122). The following applies: CAII-A647 binding fluorescence, higher = more signal.
Experiment [15] can be described thus: COS7 lysate on small-molecule microarray, probe aHis, 635 nm (AID 1123).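 Further: z-score combines 667nm fluorescence intensity with signal-to-noise per printed compound spot.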 The following applies: COS7 cell lysate, fluorescence, higher = more signal.
Experiment [16] is described as follows: probe aLAP1 signal on lysate-treated microarray – cell lysate, small-molecule microarray, COS7 lysate, primary screen (AID 1124).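 Further: lysate comes from COS7 cells expressing LAP1 and is applied at 0.3 µg/mL; score merges spot fluorescence near 667 nm with signal-to-noise over triplicate slides.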 The following applies: probe aLAP1, fluorescence, higher = more signal.
Another experiment relates to Sam68 (KHDRBS1). The experiment is described as follows: compounds binding KHDRBS1 protein – biochemical, small-molecule microarray, 635 nm fluorescence, primary screen (AID 1125).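 Further: score merges 667 nm channel intensity with signal to noise over triplicate slides.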 The following applies: higher = more signal.
The subject of experiment [17] is Chordin-like protein 2 (CHRDL2). The experiment in a line: compounds binding chordin-like 2 – biochemical, small-molecule microarray, 635 nm fluorescence, primary screen (AID 1126).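 Further: printed compound slides probed with Chrdl2 protein at 4 µg/mL for 1 h at 4 C; score merges 667 nm emission intensity with signal to noise over three replicate slides.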 The following applies: fluorescence 635 nm, higher = more signal.
For experiment [18], the target named is Concanavalin-A (Canavalia ensiformis) (UniProt P02866). The experiment is described as follows: compounds binding concanavalin A lectin – biochemical, small-molecule microarray, Alexa647 label, 635 nm, artefact control for SMM control protein annotation, primary screen (AID 1127).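 Further: z combines 667 nm emission intensity with signal-to-noise across three replicate slides.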 The following applies: ConA-A647 binding fluorescence, higher = more signal.

The source made the active and inactive calls.

Chain of Left-right determination factor 2 (Homo sapiens) (O00292 whole entry, looked up): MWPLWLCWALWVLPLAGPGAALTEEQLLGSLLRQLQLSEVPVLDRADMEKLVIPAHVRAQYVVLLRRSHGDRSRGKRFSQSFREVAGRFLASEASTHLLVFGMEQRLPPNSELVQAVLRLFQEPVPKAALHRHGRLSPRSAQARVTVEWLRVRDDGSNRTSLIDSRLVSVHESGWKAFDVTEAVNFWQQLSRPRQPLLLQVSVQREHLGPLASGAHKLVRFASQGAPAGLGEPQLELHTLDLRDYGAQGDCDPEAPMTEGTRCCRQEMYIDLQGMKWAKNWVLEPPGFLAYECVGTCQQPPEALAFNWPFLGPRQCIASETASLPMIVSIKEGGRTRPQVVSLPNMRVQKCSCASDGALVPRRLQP
Chain of Torsin-1A-interacting protein 1 (Homo sapiens) (Q5JTV8 whole entry, looked up): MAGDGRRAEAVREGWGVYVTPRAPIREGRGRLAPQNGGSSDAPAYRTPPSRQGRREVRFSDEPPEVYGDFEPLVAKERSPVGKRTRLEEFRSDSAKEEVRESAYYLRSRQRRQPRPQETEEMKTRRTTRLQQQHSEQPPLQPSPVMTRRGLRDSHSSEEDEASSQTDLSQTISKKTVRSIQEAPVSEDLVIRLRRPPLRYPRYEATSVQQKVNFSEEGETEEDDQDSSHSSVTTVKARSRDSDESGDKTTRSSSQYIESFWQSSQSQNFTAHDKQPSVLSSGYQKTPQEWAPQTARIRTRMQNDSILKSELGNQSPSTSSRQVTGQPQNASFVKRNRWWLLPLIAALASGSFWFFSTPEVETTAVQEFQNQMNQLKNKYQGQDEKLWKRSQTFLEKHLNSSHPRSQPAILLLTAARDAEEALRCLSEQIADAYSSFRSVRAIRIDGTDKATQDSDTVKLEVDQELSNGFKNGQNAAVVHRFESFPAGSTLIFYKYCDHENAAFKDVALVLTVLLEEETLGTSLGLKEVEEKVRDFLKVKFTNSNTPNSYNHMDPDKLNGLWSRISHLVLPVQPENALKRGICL
Chain of Concanavalin-A (Canavalia ensiformis) (P02866 whole entry, looked up): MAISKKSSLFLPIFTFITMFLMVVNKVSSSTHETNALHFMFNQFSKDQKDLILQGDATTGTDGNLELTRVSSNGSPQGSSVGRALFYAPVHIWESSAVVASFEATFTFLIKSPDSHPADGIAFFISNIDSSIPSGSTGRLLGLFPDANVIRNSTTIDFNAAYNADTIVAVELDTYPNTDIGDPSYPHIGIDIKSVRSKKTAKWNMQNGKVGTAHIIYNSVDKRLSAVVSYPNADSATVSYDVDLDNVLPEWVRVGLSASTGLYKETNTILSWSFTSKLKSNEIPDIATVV
Chain of Alpha-bungarotoxin (Bungarus multicinctus) (P60615 whole entry, looked up): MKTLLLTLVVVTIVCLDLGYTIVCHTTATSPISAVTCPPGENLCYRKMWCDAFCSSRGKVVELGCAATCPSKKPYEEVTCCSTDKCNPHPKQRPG
Chain of Albumin (Bos taurus) (P02769 whole entry, looked up): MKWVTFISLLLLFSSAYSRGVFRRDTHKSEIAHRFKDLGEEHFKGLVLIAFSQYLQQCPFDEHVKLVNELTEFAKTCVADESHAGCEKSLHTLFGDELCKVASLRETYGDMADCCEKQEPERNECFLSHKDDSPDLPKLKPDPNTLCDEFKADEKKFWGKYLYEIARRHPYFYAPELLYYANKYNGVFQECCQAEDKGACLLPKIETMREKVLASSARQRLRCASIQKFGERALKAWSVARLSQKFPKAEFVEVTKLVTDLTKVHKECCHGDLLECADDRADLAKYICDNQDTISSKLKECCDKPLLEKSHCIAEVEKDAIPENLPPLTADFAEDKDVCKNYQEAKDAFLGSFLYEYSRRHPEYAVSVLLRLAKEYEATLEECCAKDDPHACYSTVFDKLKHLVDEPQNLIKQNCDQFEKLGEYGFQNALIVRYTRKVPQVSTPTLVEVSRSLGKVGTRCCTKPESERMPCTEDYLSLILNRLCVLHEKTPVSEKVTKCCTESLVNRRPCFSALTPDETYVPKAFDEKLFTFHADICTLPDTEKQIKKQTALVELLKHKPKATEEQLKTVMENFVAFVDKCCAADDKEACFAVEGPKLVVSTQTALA

With `[N-]=[N+]=NCc1ccccc1[C@@H]1OC(c2ccc(OCCCO)cc2)=N[C@]1(CCS(=O)(=O)c1ccccc1)C(N)=O`, the composite z-score was 1.5 in experiment [1]; 0.767 in [3]; 0.731 in experiment [4]; 0.242 in experiment [5]; 0.164 in experiment [6]; 0.5 in experiment [7]. Further, the composite z-score in experiment [8] is 0.769; in experiment [9] it was 1.81; in experiment [10], 2.19; with Albumin (Bos taurus) it was 0.0943; in [12], 0.369; in experiment [13] it was 0.0703. Besides, the composite z-score in experiment [14] is 0.637; in experiment [15], 3.29; in experiment [16], 0.247; with Sam68 (KHDRBS1), 1.28; in experiment [17], 1.1; in [18] it was 0.971. Besides, in [2], the z-score worked out at 1.35. For the same compound, the composite Z-score in experiment [11] is 0.466 (inactive).
Consider `CC=CC(O)C1C=CC2C(=O)N(C)C(=O)C2N1N(c1ccccc1)c1ccccc1` (stereo not given), for which the composite z-score was -1.28 in experiment [1]; 0.36 in experiment [3]; -0.54 in experiment [4]; -1.3 in [5]; -0.104 in experiment [6]; -0.0769 in experiment [7]. Further, the composite z-score is -0.0281 in experiment [8]; 1.13 in experiment [9]; 0.721 in experiment [10]; 0.803 with Albumin (Bos taurus); 0.0864 in experiment [12]; 0.0843 in experiment [13]. For the same compound, the composite z-score was 0.837 in experiment [14]; -0.213 in experiment [15]; 0.198 in experiment [16]; -0.113 in the experiment on Sam68 (KHDRBS1); 0.686 in experiment [17]; 0.555 in experiment [18]. In addition, the z-score in [2] is -0.332. In addition, in experiment [11], the composite Z-score is -0.222 (inactive).
Turning to `[N-]=[N+]=Nc1ccccc1C[C@]1(C(=O)NCc2ccccc2)N=C(c2ccc(OCCCO)cc2)O[C@H]1c1ccccc1N=[N+]=[N-]`, the composite z-score is 1.42 in experiment [1]; -0.366 in [3]; 1.99 in experiment [4]; 0.177 in experiment [5]; 0.164 in [6]; 0.149 in [7]. In addition, the composite z-score in experiment [8] is -0.237; in experiment [9], 1.02; in experiment [10], 1.48; with Albumin (Bos taurus), 0.896; in [12] it was 0.555; in experiment [13] it was -0.0211. Besides, the composite z-score in [14] was 0.676; in experiment [15] it was 2.63; in experiment [16] it was 0.458; with Sam68 (KHDRBS1), 1.06; in [17], -0.124; in experiment [18] it was 1.13. In experiment [2], this compound came in with a z-score of -2.34. Besides, the composite Z-score in experiment [11] was 0.411 (inactive).
In the case of `C=CC[C@@]1(C(=O)N2CCCCC2)N=C(c2ccc(OCCCO)cc2)O[C@@H]1c1ccccc1CN=[N+]=[N-]`, the composite z-score in [1] was determined as 1.48; in experiment [3], 0.0868; in experiment [4], 1.75; in experiment [5] it was 0.797; in experiment [6] it was 0.104; in experiment [7], 0.57. Further, the composite z-score in experiment [8] is 1.18; in [9] it was 1.76; in experiment [10], 2.05; with Albumin (Bos taurus), 0.866; in experiment [12], 0.244; in experiment [13], -0.0505. The composite z-score in experiment [14] is 0.671; in experiment [15], 3.13; in experiment [16] it was 1.06; in the experiment with Sam68 (KHDRBS1), 1.29; in experiment [17] it was -0.602; in experiment [18], 1.04. Further, the z-score in [2] was -2.39. In [11], the composite Z-score was -0.166 (inactive).
With `COC(=O)[C@@]1(Cc2ccccc2)[C@H]2c3cc(C(=O)N(C)C)n(CCc4c[nH]c5ccc(O)cc45)c3C[C@H]2CN1C(=O)c1ccccc1`, the composite z-score was 1.32 in experiment [1]; -0.119 in experiment [3]; 1.2 in experiment [4]; 0.0493 in experiment [5]; 0.0031 in experiment [6]; -0.0146 in experiment [7]. The composite z-score in [8] is 0.843; in experiment [9], 1.48; in [10], 0.194; in the experiment with Albumin (Bos taurus), 1.01; in [12], 0.238; in experiment [13], 0.153. Also, the composite z-score in experiment [14] was 0.858; in [15], 2.15; in [16], 1.29; in the experiment with Sam68 (KHDRBS1) it was 0.878; in [17], -0.676; in experiment [18], 0.0221. In experiment [2], this compound returned a z-score of -2.07. Also, in experiment [11], the composite Z-score is 0.492 (inactive).
Regarding `CN(C)CCCCCCNC(=O)[C@@H]1C[C@@H]2C(=O)N[C@@H](CCCC[N+](C)(C)C)C(=O)N2[C@@H]1c1ccc(O)cc1`, the composite z-score in experiment [1] is -1.27; in experiment [3], 0.839; in experiment [4], -1.01; in experiment [5] it was -0.702; in [6] it was -0.216; in [7], -0.358. For the same compound, the composite z-score in [8] was -0.277; in experiment [9] it was 0.964; in experiment [10], 0.257; in the experiment with Albumin (Bos taurus), -0.793; in [12], 0.164; in experiment [13], -0.231. In addition, the composite z-score in experiment [14] worked out at 0.797; in experiment [15], 0.125; in [16], 0.246; with Sam68 (KHDRBS1), 0.794; in [17] it was 0.918; in experiment [18], 0.898. Moreover, the z-score in [2] stood at 1.61. In addition, the composite Z-score in experiment [11] is 1.56 (inactive).

Values taken from PubChem BioAssay.
